Structures are written as SMILES. Activity calls are given as the source filed them.

A short description of experiment [1]: E. coli DRC41 culture turbidity changes, primary screen, E. coli filamentation inducer project, strain DRC41, OD650, 48 h (AID 1152).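 Also: E. coli MC1000 strain DRC41 lacking acrAB efflux pump and sulA.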 As to conditions: E. coli DRC41 (acrAB sulA), higher = more signal, called active from +8 up or from −8 down.
The nature of experiment [2]: small-molecule binders of probe aLefty1, primary screen, biochemical, small-molecule microarray, 635/667 nm fluorescence (AID 1153).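 Also: score merges spot fluorescence with signal-to-noise ratio from the scanned slide images.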 Conditions: higher = more signal.
The nature of experiment [3]: PSAC antagonists in infected red cells, primary screen, cell-based, P. falciparum Indochina, OD700, 1 h (AID 1154). As to conditions: P. falciparum Indochina infected RBC osmotic lysis, higher = more signal, called active from +8 up or from −8 down.
Experiment [4] in a line: PSAC antagonists in infected red cells, primary screen, cell-based, P. falciparum Indochina, OD700, 2 h (AID 1155).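 Also: lysis reports solute entry through the parasite surface anion channel PSAC; channel blockers reduce lysis of infected cells.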 As to conditions: P. falciparum Indochina infected erythrocytes, osmotic lysis OD700; higher = more signal, called active from +8 up or from −8 down.
A short description of experiment [5]: osmotic lysis modulators in infected erythrocytes, primary screen, PSAC antagonist project, cell-based, P. falciparum Indochina, OD700, 3 h (AID 1156). Conditions: higher = more signal, called active from +8 up or from −8 down.
Experiment [6] is described as follows: PSAC antagonists in infected red cells, primary screen, cell-based, P. falciparum Indochina, OD700, 18 h (AID 1157). As to conditions: P. falciparum Indochina infected erythrocytes, osmotic lysis OD700, 18 h; higher = more signal, called active from +8 up or from −8 down.
The nature of experiment [7]: modulators of S6 phosphorylation in cells, primary screen, cell-based, A549, cytoblot, luminescence, serum-stimulated (AID 1158).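 Also: serum-stimulated A549 lung adenocarcinoma cells; signal is phosphorylated S6 detected by cytoblot immunostaining with HRP secondary.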 As to conditions: A549 phospho-S6 cytoblot, 5 h, higher = more signal.
Experiment [8] has as its target NADPH oxidase 2 (Homo sapiens) (UniProt P04839). Nature of the experiment: NOX2-dependent H2O2 signal modulators, primary screen, NOX inhibitor project, cell-based, HEK293-NOX2, PMA-stimulated, Amplex Red fluorescence (AID 1159). Also: test concentration not given here. As to conditions: 45 min, higher = more signal, called active from +8 up or from −8 down.
The target of experiment [9] is NADPH oxidase 4 (Homo sapiens) (UniProt Q9NPH5). In words: NOX4-dependent H2O2 signal modulators, primary screen, NOX inhibitor project, cell-based, HEK293-NOX4, tetracycline-induced, Amplex Red fluorescence (AID 1160). Conditions: 45 min, higher = more signal, called active from +8 up or from −8 down.
Experiment [10] concerns the target NADPH oxidase 5 (Homo sapiens) (UniProt Q96PH1). Nature of the experiment: NOX5-dependent H2O2 signal modulators, primary screen, NOX inhibitor project, cell-based, HEK293-NOX5, Amplex Red fluorescence (AID 1161). As to conditions: HEK293-NOX5, ionomycin, 45 min, higher = more signal.
Experiment [11] can be described thus: A549 cell viability effects, profiling panel, calcein-AM fluorescence, 48 h, basal (AID 1162). Also: test concentration not given here. As to conditions: higher = more signal.
Experiment [12] can be described thus: adipocyte viability effects, profiling panel, cell-based, 3T3-L1 adipocytes, calcein-AM fluorescence, 48 h, basal (AID 1163). Also: test concentration not given here. Conditions: 3T3-L1 adipocytes viability, higher = more signal.
Experiment [13] in a line: HepG2 cell viability effects, profiling panel, calcein-AM fluorescence, 48 h, basal (AID 1164). Also: test concentration not given here. As to conditions: higher = more signal.
Experiment [14] is described as follows: MM1S cell viability effects, profiling panel, calcein-AM fluorescence, 48 h, basal (AID 1165).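 Also: viability of MM1S multiple myeloma cells under basal unstimulated conditions; test concentration not given here.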 As to conditions: higher = more signal.
Experiment [15] in a line: basal RPMI8226 viability, no added stimulus, profiling panel, cell-based, calcein-AM fluorescence, 48 h, PK04 Diversity Set (AID 1166).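 Also: cells grown under basal conditions without added stimulus; test concentration not given here.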 Conditions: RPMI8226 myeloma viability, higher = more signal.
The nature of experiment [16]: basal HepG2 mitochondrial membrane potential changes, profiling panel, cell-based, JC-1 fluorescence, 24 h, 100 nL compound (AID 1167). Also: test concentration not given here. As to conditions: higher = more signal.
Experiment [17] can be described thus: basal 3T3-L1 adipocyte mitochondrial potential changes, profiling panel, cell-based, JC-1 fluorescence, 3T3-L1 adipocytes, 24 h, 100 nL compound (AID 1168). Also: test concentration not given here. Conditions: JC-1 mitochondrial fluorescence, higher = more signal, called active from +8 up or from −8 down.
A short description of experiment [18]: basal RPMI8226 mitochondrial membrane potential changes, profiling panel, cell-based, JC-1 fluorescence, 24 h, 100 nL compound (AID 1169). Also: test concentration not given here. Conditions: RPMI8226 myeloma, JC-1 mitochondrial potential fluorescence, higher = more signal.
Experiment [19] in a line: basal MM1S mitochondrial membrane potential changes, profiling panel, cell-based, JC-1 fluorescence, 24 h, 100 nL compound (AID 1170). Also: test concentration not given here. Conditions: higher = more signal.
The nature of experiment [20]: A549 lung cancer cell viability effects, profiling panel, resazurin fluorescence, 24 h, PK04 Diversity Set (AID 1171). Also: test concentration not given here. As to conditions: higher = more signal, called active from +8 up or from −8 down. Background: The colour change of resazurin is a common sign of viable cells or microbes.

Sequence of NADPH oxidase 4 (Homo sapiens) (Q9NPH5 whole entry, looked up): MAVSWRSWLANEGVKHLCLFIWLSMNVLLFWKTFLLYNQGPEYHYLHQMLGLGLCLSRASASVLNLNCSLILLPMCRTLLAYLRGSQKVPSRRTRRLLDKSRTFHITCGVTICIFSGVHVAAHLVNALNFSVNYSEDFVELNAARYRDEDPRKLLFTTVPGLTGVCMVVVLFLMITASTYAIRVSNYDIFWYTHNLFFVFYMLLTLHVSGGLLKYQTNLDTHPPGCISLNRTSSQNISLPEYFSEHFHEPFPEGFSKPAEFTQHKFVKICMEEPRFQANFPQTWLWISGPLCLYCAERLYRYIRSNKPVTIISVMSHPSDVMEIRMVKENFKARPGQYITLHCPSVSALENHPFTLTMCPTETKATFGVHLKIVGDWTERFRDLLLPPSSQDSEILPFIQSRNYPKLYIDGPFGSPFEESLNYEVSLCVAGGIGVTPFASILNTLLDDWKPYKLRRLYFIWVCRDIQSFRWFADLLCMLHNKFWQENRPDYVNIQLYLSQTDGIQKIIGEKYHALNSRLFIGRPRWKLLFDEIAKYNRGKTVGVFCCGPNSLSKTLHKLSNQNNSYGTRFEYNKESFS
Sequence of NADPH oxidase 5 (Homo sapiens) (Q96PH1 whole entry, looked up): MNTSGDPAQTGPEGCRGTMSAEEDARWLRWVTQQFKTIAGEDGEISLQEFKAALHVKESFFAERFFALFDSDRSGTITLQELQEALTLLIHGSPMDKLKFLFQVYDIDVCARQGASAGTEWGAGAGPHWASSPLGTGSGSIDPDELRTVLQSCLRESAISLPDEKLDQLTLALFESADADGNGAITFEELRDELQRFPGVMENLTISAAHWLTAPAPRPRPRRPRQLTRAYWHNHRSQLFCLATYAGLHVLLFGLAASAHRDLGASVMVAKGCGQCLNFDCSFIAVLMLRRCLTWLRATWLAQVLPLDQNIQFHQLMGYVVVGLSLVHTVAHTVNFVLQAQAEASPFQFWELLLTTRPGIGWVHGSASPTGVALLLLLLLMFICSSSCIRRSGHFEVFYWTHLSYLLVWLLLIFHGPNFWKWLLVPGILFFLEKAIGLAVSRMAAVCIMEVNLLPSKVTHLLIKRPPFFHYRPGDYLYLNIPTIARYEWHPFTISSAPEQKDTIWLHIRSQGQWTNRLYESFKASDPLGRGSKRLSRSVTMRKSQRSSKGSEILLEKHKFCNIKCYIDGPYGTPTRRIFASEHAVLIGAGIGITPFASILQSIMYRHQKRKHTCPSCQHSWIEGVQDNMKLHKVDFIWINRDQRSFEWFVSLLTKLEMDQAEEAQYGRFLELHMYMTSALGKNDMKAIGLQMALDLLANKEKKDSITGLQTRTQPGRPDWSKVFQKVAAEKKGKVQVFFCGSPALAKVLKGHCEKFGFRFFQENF
Sequence of NADPH oxidase 2 (Homo sapiens) (P04839 whole entry, looked up): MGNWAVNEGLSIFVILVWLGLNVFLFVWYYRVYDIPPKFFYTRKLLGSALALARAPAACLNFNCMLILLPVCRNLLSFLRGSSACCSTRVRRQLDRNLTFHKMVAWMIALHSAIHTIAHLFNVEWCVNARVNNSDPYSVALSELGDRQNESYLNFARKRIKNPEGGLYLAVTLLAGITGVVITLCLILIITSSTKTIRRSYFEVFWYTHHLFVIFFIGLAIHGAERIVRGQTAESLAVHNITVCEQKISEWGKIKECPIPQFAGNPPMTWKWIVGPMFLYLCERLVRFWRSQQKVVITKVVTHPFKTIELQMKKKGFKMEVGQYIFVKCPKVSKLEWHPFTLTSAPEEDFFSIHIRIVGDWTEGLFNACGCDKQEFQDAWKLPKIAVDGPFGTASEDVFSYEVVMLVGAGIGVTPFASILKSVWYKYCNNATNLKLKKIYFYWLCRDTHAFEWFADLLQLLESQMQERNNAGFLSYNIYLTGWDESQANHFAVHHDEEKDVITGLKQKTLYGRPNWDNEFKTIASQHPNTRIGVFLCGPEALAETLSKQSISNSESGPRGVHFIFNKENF

Consider `O=C1OCCC=C[C@H]2OC34C=CCN(c5ccc6ccccc6c5)C(=O)[C@H]3N(CCCCCCO)C(=O)[C@@H]4C12` (stereo not given in full), for which the z-score in experiment [1] is 0.901 (inactive); in experiment [3], 0.856 (inactive); in experiment [4], 0.712 (inactive); in [5], 0.738 (inactive); in experiment [6] it was 0.426 (inactive); in experiment [7], 1.08. The z-score is 1.42 (inactive) in experiment [8]; 0.441 (inactive) in experiment [9]; 2.68 in [10]; 0.705 in experiment [11]; -0.488 in experiment [12]; 0.461 in experiment [13]. Also, the z-score is 1.1 in experiment [14]; 0.734 in [15]; 1.3 in experiment [16]; 0.0246 (inactive) in [17]; -0.00773 in experiment [18]; -0.456 in experiment [19]. Besides, the z-score in experiment [20] is 0.866 (inactive). The compound further registered a composite z-score in [2] of -0.0536.
Turning to `COCC1=C([C@H](O)CCc2ccccc2)[C@H](CO)[C@@H]2C(=O)N(Cc3ccccc3)C(=O)[C@@H]2C1`, the z-score is 1.72 (inactive) in experiment [1]; 15.3 (active) in experiment [3]; 2.04 (inactive) in experiment [4]; 0.23 (inactive) in experiment [5]; 0.477 (inactive) in experiment [6]; 0.24 in [7]. Further, the z-score in [8] is -0.543 (inactive); in experiment [9], 0.21 (inactive); in experiment [10], -0.0312; in [11], 0.883; in experiment [12], 0.709; in experiment [13], 0.984. Besides, the z-score in experiment [14] was 0.418; in experiment [15], 0.438; in experiment [16], 0.592; in experiment [17], 0.424 (inactive); in experiment [18], 0.469; in experiment [19] it was -1.37. Moreover, the z-score in experiment [20] was 0.859 (inactive). The composite z-score in experiment [2] is -0.194.
As for `COC(=O)C(CC#Cc1ccc2c(c1)[C@]1(C(=O)N2)[C@H](C(=O)N2CCCCCCC2)[C@H]2C(=O)O[C@H](c3ccccc3)[C@H](c3ccccc3)N2[C@@H]1c1ccccc1OCCO)C(=O)OC`, the z-score in experiment [1] was -0.984 (inactive); in [3] it was 1.49 (inactive); in [4] it was 0.918 (inactive); in [5], 0.573 (inactive); in experiment [6], 0.417 (inactive); in experiment [7] it was -0.0756. Besides, the z-score in experiment [8] was 0.445 (inactive); in experiment [9] it was 0.262 (inactive); in experiment [10], 1.22; in experiment [11], -0.65; in experiment [12] it was 0.091; in experiment [13], 0.491. In addition, the z-score in experiment [14] was -0.216; in experiment [15], -0.421; in experiment [16] it was 0.0896; in experiment [17], 1.09 (inactive); in [18], -0.835; in experiment [19], -1.33. Moreover, the z-score in experiment [20] is 0.901 (inactive). This compound also came in with a composite z-score in experiment [2] of 3.08.
For `O=C1O[C@@H](c2ccccc2)[C@@H](c2ccccc2)N2[C@@H](c3ccc(O)cc3)[C@]3(C(=O)Nc4ccc(C#CCCO)cc43)[C@@H](C(=O)O)[C@H]12`, the z-score is 0.742 (inactive) in [1]; 2.28 (inactive) in experiment [3]; 0.62 (inactive) in [4]; 1.22 (inactive) in experiment [5]; 0.614 (inactive) in [6]; -0.29 in experiment [7]. The z-score was 0.645 (inactive) in experiment [8]; -1.2 (inactive) in experiment [9]; 1.21 in [10]; 1.18 in experiment [11]; 0.352 in experiment [12]; 1.41 in experiment [13]. The z-score in experiment [14] was -1.34; in experiment [15], -0.16; in experiment [16], 0.767; in experiment [17] it was -1.02 (inactive); in experiment [18], -0.342; in experiment [19], -0.29. In addition, the z-score in [20] was 0.492 (inactive). In [2], this compound gave a composite z-score of 1.99.
